Reference: PubChem BioAssay AID1347416 (National Center for Advancing Translational Sciences (NCATS), 2020)
Screen size: about 4,100 compounds; about 1,600 (39%) were called active. Inconclusive results (about 25%) are left out. Calls come from the whole dose curve; as a rule, active = well fitted inhibition curve with a large enough effect; inconclusive = small, poorly fitted or top-dose-only effect; inactive = no such curve, though single readings can be large or run the other way. This is one part of the list.

Assay: qHTS Validation assay for Inhibitors of Plasmodium falciparum Dd2 growth in vitro; note: nearly all actives have a fitted effect of over 70% in size
Details: P. falciparum Dd2 in RBCs, SYBR Green growth, 72 h; series mostly up to 28.7 µM; activity change, negative = inhibition: at the top concentration
Summary of the method: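 P. falciparum Dd2-infected red blood cells (2.5% hematocrit, 0.3% parasitemia) grown 72 h at 37 °C under 5% O2 with compounds in a titration, 29 uM to 0.5 nM final. Growth read as SYBR Green-1 fluorescence after ~16 h lysis; artesunate 300 nM as positive control.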
% is set by controls: 0 for no effect and ±100 for the full control effect; potency is the fitted concentration of half-maximal effect.

Row | Compound | activity change, negative = inhibition | Potency
1 | COc1cccc(CN2CCC3(CC2)Cc2ccccc2NC3=O)c1 | -8.07% (inactive) | 
2 | CC(CCc1ccccc1)NCC(O)c1cccc([N+](=O)[O-])c1 (stereo unspecified) |  | 0.473 µM (active)
3 | CCCNCC(O)COc1ccccc1C(=O)CCc1ccccc1 (stereo unspecified) |  | 0.842 µM (active)
4 | CNC(=O)[C@H]1C[C@H](Oc2ccccc2)CN1C(=O)CCc1nc2ccccc2[nH]1 | 4.06% (inactive) | 
5 | COc1ccccc1NC(=O)CN1CCN(C2c3ccccc3-c3ccccc32)CC1 |  | 15 µM (active)
6 | COc1ccc(-c2c(C#Cc3ccsc3)c3cc(-c4cccc5[nH]ccc45)ccc3n2C)cc1 |  | 6.68 µM (active)
7 | CCOC(=O)c1cccc(NC(=O)C2=C(C)C(=O)OC23CCCCC3)c1 | 1.2% (inactive) | 
8 | COc1ccc(N2CCN(c3cc(C4CC(N)C4)nc(N)n3)CC2(C)C)cc1 (stereo unspecified) |  | 2.99 µM (active)
9 | CC1=C(CC(=O)c2ccc(Cl)cc2)C(=O)c2ccccc2C1=O |  | 0.211 µM (active)
10 | COc1cc(NC(=O)c2ccc(N)nc2)cc(C(=O)Nc2cccc(C(F)(F)F)c2)c1 |  | 5.31 µM (active)
11 | Cc1nc(-c2c3n(c(=O)n(Cc4ccc(OC(F)(F)F)cc4)c2=O)CCCC3)no1 | -13.9% (inactive) | 
12 | COc1ccc(CN2C(=O)C(NC(=O)c3ccccc3C)(C(F)(F)F)N=C2c2ccccc2)cc1 (stereo unspecified) | 14.3% (inactive) | 
13 | Cc1ccc(C)c(Oc2c(C(F)(F)F)oc3c(CN4CCN(C)CC4)c(O)ccc3c2=O)c1 |  | 0.75 µM (active)
14 | CCCCCn1c(=N)n(CC(O)COc2cccc(C)c2)c2ccccc21 (stereo unspecified) |  | 2.11 µM (active)
15 | C=C(C)CSc1nc2sc3c(c2c(=O)n1C1CCCCC1)CCN(C)C3 |  | 2.37 µM (active)
16 | CCc1cc(=O)oc2cc(C)cc(OCC(=O)C(C)(C)C)c12 |  | 11.9 µM (active)
17 | O=C1COc2ccc(-c3ccsc3)nc2CN1 | 40.8% [at 57.5 µM] (inactive) | 
18 | Nc1nc(N)c2c(ccc3nccc32)[nH]1 | 7.51% (inactive) | 
19 | C[C@@H](c1ccccc1)N1C(=O)[C@@H]2CN(C(=O)c3cccnc3)CCN2C1=O | 37.2% [at 43.1 µM] (inactive) | 
20 | CCCn1c(=N)c(C(=O)NC2CCCCC2)cc2c(=O)n3cc(C)ccc3nc21 | -8.41% (inactive) | 
21 | Cc1ccc(C(=O)N2CCc3nc4cc(-c5ccccc5)[nH]n4c(=O)c3C2)cn1 | -4.34% (inactive) | 
22 | Cc1ccc(-c2cn3c(n2)N(C(=O)c2sc(C)nc2C)CCC3)cc1 | 22.3% (inactive) | 
23 | COc1cc(C#Cc2c(-c3cncn3C)n(C)c3ccc(-c4ccc(OC)c(OC)c4)cc23)cc(OC)c1 |  | 4.73 µM (active)
24 | CC(C)CN(Cc1cc(=O)oc2cc3c(cc12)CCCC3)CC(C)C |  | 15 µM (active)

Row | Compound | activity change, negative = inhibition | Potency
25 | COc1ccc(C(=O)NCc2nc(-c3cccc(C)c3)no2)cc1OC | 18% (inactive) | 
26 | CCCC(=O)NC(c1ccc(C(C)C)cc1)c1ccc2cccnc2c1O (stereo unspecified) |  | 13.3 µM (active)
27 | COc1ccc(-c2nnc(C[C@@H]3C[C@@H](C(C)C)[C@H](CNCc4cccnc4)C=C3C)o2)cc1 |  | 6.68 µM (active)
28 | CCC(C(=O)Nc1nc(C)c(C)s1)c1ccccc1 (stereo unspecified) | -13.3% (inactive) | 
29 | Cn1nc(C(F)(F)F)c(-c2cccc(C(F)(F)F)c2)c1NC(=O)Nc1ccc(F)cc1 |  | 2.37 µM (active)
30 | COc1ccc(NC(=O)c2ccc(-c3nnc4ccc(NC(=O)C5CCC5)cn34)cc2)cc1 |  | 4.22 µM (active)
31 | COc1ccc(Cn2c(=O)c3cccnc3n(CC(=O)Nc3ccc(C)c(F)c3)c2=O)cc1 | 17.6% (inactive) | 
32 | C[C@]1(CO)[C@H]2Cc3sc(NC(=O)C4CCCCC4)nc3[C@@H](CC(=O)NCc3cccnc3)[C@]2(C)CC[C@H]1O | -11.7% (inactive) | 
33 | COc1cccc(NC(=O)c2sc3nc(C)c(C(=O)Nc4ccc(C)cc4C)c(-c4cccs4)c3c2N)c1 |  | 5.96 µM (active)
34 | Cc1nn(-c2ccccc2)c(C)c1/C=N/Nc1nc2ccccc2[nH]1 |  | 1.5 µM (active)
35 | Clc1ccc2c(NCc3ccccn3)ccnc2c1 |  | 2.11 µM (active)
36 | COc1ccc(-c2nc3sc(CCNC(=O)c4ccc(C(C)(C)C)cc4)c(C)n3n2)cc1 |  | 2.11 µM (active)
37 | CCNC(=O)N1CC[C@H]2CC(=O)N([C@H](C(N)=O)C(C)C)CC[C@H]2C1 | 37.8% [at 43.1 µM] (inactive) | 
38 | CSCc1noc(Cc2c(C)nn(-c3ccccc3)c2C)n1 | 35% (inactive) | 
39 | COC(=O)COc1ccc(-c2nccc(-c3ccccn3)n2)cc1 | 40% (inactive) | 
40 | CCc1ccc(CNC(=O)c2cc3cc4ccc(OC)cc4nc3o2)cc1 | 12.9% (inactive) | 
41 | CCCN1CCc2c(sc3nc(SC)n(-c4ccccc4)c(=O)c23)C1 |  | 2.66 µM (active)
42 | CCCC(C)N1CC2(CCN(C(=O)Cn3nc(C)cc3C)CC2)OC1=O (stereo unspecified) | 20.9% (inactive) | 
43 | CCn1c(SCC(=O)NCCc2ccccc2)nc2sc3c(c2c1=O)CCN(C)C3 |  | 5.31 µM (active)
44 | COc1ccc(C(=O)N[C@@H]2CCC[C@@H]2C(=O)NCc2ccc(C)o2)cn1 | -6.41% (inactive) | 
45 | Cc1c(C#N)c2ccccc2n1CCOc1ccccc1F |  | 1.68 µM (active)
46 | COc1ccc2ncc3c(-c4ccc(C)c(C)c4)nn(CC(=O)NC4CCCCC4)c3c2c1 | 31% (inactive) | 
47 | CC(C)c1ccc(CN2CCc3ncc(C(=O)NCCN4CCNC4=O)n3CC2)cc1 | 21.5% [at 43.1 µM] (inactive) | 
48 | Cc1cc(C)cc(N(CC(=O)NCc2ccc3c(c2)OCO3)C(=O)CCC(=O)Nc2ccccn2)c1 |  | 4.22 µM (active)

Row | Compound | activity change, negative = inhibition | Potency
49 | COC1CCOC2(CCN(C(=O)CCn3nc(C)cc3C)CC2)C1 (stereo unspecified) | 14% (inactive) | 
50 | COCCOc1cc(=O)n2c(c1C(=O)NCc1ccc(OC)cc1)CCOCC2 | -24.8% (inactive) | 
51 | Cc1ccc(C(=O)NCCn2c(C)cc3ccccc32)cc1C | 0% (inactive) | 
52 | Cc1cc(N2CCN(C)CC2)nc2ccc(NC(=O)c3ccc(Br)o3)cc12 |  | 6.68 µM (active)
53 | COc1ccc(-c2cc(C(=O)Nc3cc(OC)cc(C(=O)Nc4cccc(C(F)(F)F)c4)c3)[nH]n2)cc1 |  | 5.31 µM (active)
54 | COc1ccccc1N1CCN(C(=O)CSc2nc(-c3ccc(C(C)C)cc3)no2)CC1 |  | 0.376 µM (active)
55 | O=C(NC[C@H]1O[C@H](Cc2cc(CN3CCNCC3)on2)CC[C@@H]1O)c1ccccc1F | 88% (inactive) | 
56 | O=C(C[C@@H]1CCNC[C@@H]1Cc1cc(CSc2ccccc2)on1)N1CCN(c2ccccc2)CC1 |  | 8.41 µM (active)
57 | O=C(CCCc1ccccc1)N1CCC[C@H]1c1nc(-c2ccccc2)no1 | -16.8% (inactive) | 
58 | Cc1ccc(/C=N/NC(=O)c2cc3ccccc3cc2O)o1 |  | 5.31 µM (active)
59 | COc1ccc2c(c1)CCc1c-2n[nH]c1C(=O)N1CCc2c(nc3cc(-c4ccccc4)[nH]n3c2=O)C1 | 18.7% (inactive) | 
60 | CC(=O)Nc1cccc(-c2cn(C)c(=O)n3cc(COc4ccccc4)nc23)c1 | -5.26% [at 43.1 µM] (inactive) | 
61 | O=C(Cc1ccccc1O)NCc1cccnc1Oc1ccc(F)cc1F | -1.86% (inactive) | 
62 | Cc1nn2c(c1-c1ccccc1[S+](C)(=O)[O-])N(CCC(C)C)CCC2 |  | 9.68 µM (active)
63 | COc1cccc(CN2CCC(N3CC(OCC4CC4)C34CCCCC4)CC2)n1 (stereo unspecified) |  | 4.22 µM (active)
64 | COCC(=O)N1CCc2nc(-c3ccccc3)nc(-c3ccc(Cl)cc3)c2C1 | 0% (inactive) | 
65 | Cc1noc(C)c1-c1cc2cc(CN(C)C)oc2c(NCCOc2ccccc2)n1 |  | 15.3 µM (active)
66 | Cc1nc2c(c(-c3ccc(O)cc3)n1)CN(C(=O)c1cccc(Cl)c1)CC2 | 1.23% (inactive) | 
67 | N#Cc1nc(Nc2cc(F)cc(F)c2)c2ncn(CC(F)F)c2n1 |  | 4.73 µM (active)
68 | CCCCSc1nnc2c(n1)OC(C)N(C(C)=O)c1ccccc1-2 (stereo unspecified) | 9.17% (inactive) | 
69 | COc1ccc(CN2CCCCCNC(=O)CC2c2ccccc2)cc1Cn1ccnc1 (stereo unspecified) |  | 9.44 µM (active)
70 | Cc1cc(NC(=O)CSc2nc3c(c(=O)n2Cc2ccccc2)SC(C)C3)no1 (stereo unspecified) | 175% (inactive) | 
71 | O=C(Nc1cccc(-c2nnc3n2CCCC3)c1)c1ccoc1 | -11.3% (inactive) | 
72 | COc1ccc(C(=O)N2CCN3C(=O)N(C4CCOCC4)C[C@H]3C2)cc1 | 0% [at 43.1 µM] (inactive) | 

Row | Compound | activity change, negative = inhibition | Potency
73 | CCc1noc(-c2cccn3c(CNC(=O)c4cccc(N(C)C)c4)nnc23)n1 | 4.51% (inactive) | 
74 | O=C(NCCN1CCCCCC1)C1CCCN1S(=O)(=O)c1cccc2nsnc12 (stereo unspecified) | -21% (inactive) | 
75 | COCCN(CC1CCCO1)c1nc(CCN)nc2ccccc12 (stereo unspecified) | 52.7% (inactive) | 
76 | CC(C)c1noc(-c2cn(C3CCN(C(=O)COc4ccccc4)CC3)nn2)n1 | 22.5% (inactive) | 
77 | O=C1NCCCCCN(C(=O)CC2CCCC2)[C@@H]2C[C@@H](C(=O)N3CCc4ccccc4C3)C[C@H]12 | -34.7% (inactive) | 
78 | CC(C)C[C@@]12C(=O)N(c3cccc(Br)c3)C(=O)N1[C@H](c1ccc(F)cc1)[C@@H]1C(=O)N(C3CCCCC3)C(=O)[C@@H]12 |  | 7.5 µM (active)
79 | CC(C)(C)c1ccc(C(=O)Nc2ccc(-c3nc4cc(Cl)ccc4o3)cc2)cc1 | 9.61% (inactive) | 
80 | CC(C)c1ccc(N2CC(C(=O)NCc3cncn3C3CC3)CC2=O)cc1 (stereo unspecified) | 8.34% (inactive) | 
81 | COc1ccc(C2Nc3ccccc3C(=O)N2Cc2ccccc2)cc1COc1ccc(Cl)cc1Cl (stereo unspecified) |  | 8.41 µM (active)
82 | CC(C)NC(=O)CSc1nnc(CNC(=O)OC(C)(C)C)n1C | 26.5% (inactive) | 
83 | CCc1ccc(C(=O)N2C[C@@H](CO)[C@H](c3ccccn3)C2)cc1 | 3.1% (inactive) | 
84 | Cc1ccc(-c2nc3n(n2)C(c2ccccc2Cl)C=C(c2ccc(Cl)cc2)N3)cc1 (stereo unspecified) |  | 9.44 µM (active)
85 | Cc1nc([C@@H]2CN(C(=O)c3nccc4ccccc34)C[C@H]2C(N)=O)n[nH]1 | 5.68% (inactive) | 
86 | NNC(=O)CN1C(=O)Nc2ccc(Cl)cc2C1c1ccccc1 (stereo unspecified) | 35.4% (inactive) | 
87 | O=C(CC(c1ccc(F)cc1)c1cn(Cc2ccccc2)c2ccc([N+](=O)[O-])cc12)N1CCOCC1 (stereo unspecified) |  | 9.44 µM (active)
88 | O=C(NC(=S)Nc1ccc(NC(=O)c2cccs2)cc1)c1ccco1 |  | 9.44 µM (active)
89 | CCc1ccc(NC(=O)C(=O)NCC(c2ccc3c(c2)OCO3)N2CCOCC2)cc1 (stereo unspecified) | 0% (inactive) | 
90 | CC1(CNc2ccccc2)COc2ccc(C(=O)NCc3cccs3)cc2N1 (stereo unspecified) | 0% [at 43.1 µM] (inactive) | 
91 | COc1cccc(S(=O)(=O)N2C[C@@H](Oc3ccccc3)C[C@@H]2C(=O)N2CCOCC2)c1 | -1.89% (inactive) | 
92 | CCN(C(=O)Cn1c(=O)n(Cc2ccc3c(c2)OCO3)c(=O)c2ccc(C(=O)NC3CCCCC3)cc21)c1cccc(C)c1 |  | 6.68 µM (active)
93 | Cn1c2c(c(=O)n(C)c1=O)C(c1cc(Br)ccc1F)CC(=O)N2 (stereo unspecified) | 44.2% (inactive) | 
94 | OC(CN1CCN(c2ccccn2)CC1)Cn1c2ccc(Cl)cc2c2cc(Cl)ccc21 (stereo unspecified) |  | 2.99 µM (active)
95 | O=C(Nc1ccccc1)c1cc2c(-c3ccccc3)nn(-c3ccccc3)c2s1 |  | 3.35 µM (active)
96 | Cc1ccc(NC2=C(c3ccc(C(F)(F)F)cc3)C(=O)c3ccccc32)cc1F |  | 1.88 µM (active)
